# Data as given in PubChem BioAssay.
# The source made the active and inactive calls.
# Columns and labels:
# [1] = system: Plasmodium falciparum Sir2 (PF13_0152, Sir2A); assay: Plasmodium falciparum Sir2A binding compounds – biochemical, small-molecule microarray, 635 nm fluorescence, primary screen (AID 1098); settings: fluorescence 635 nm, higher = more signal;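 also: score merges spot fluorescence intensity with its signal-to-noise ratio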
# [2] = probe aDKK1 binding to arrayed compounds – biochemical, biotinylated probe, 635/667 nm fluorescence, primary screen (AID 1099); settings: small-molecule microarray, higher = more signal;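 also: score merges 667nm spot fluorescence with signal to noise across triplicate slides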
# [3] = probe aCHRDL2 binding to arrayed compounds – biochemical, biotinylated probe, 635/667 nm fluorescence, primary screen (AID 1100); settings: small-molecule microarray, higher = more signal
# [4] = change in splice reporter luminescence, either direction, cell-based, HEK293, spliceosome inhibition project, primary screen (AID 1101); settings: HEK293 splicing luciferase reporter, 24 h, higher = more signal, called active from +8 up or from −8 down;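 also: HEK293 cells carrying a splicing-competent luciferase reporter gene; test concentration not given here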
# [5] = molecular target: Fibroblast growth factor 10 (Homo sapiens) (UniProt O15520); assay: compounds binding fibroblast growth factor 10 – biochemical, small-molecule microarray, 635 nm fluorescence, primary screen (AID 1102); settings: FGF10 binding, fluorescence 635 nm, higher = more signal
# Sequence of Fibroblast growth factor 10 (Homo sapiens) (O15520 whole entry, looked up): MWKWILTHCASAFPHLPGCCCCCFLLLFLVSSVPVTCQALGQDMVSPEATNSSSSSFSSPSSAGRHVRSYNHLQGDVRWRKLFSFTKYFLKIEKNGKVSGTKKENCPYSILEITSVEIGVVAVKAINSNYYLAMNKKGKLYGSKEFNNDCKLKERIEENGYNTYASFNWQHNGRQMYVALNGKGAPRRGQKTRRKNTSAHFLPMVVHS
# [6] = system: glycogen synthase kinase-3 (GSK3A per assay name; protocol says GSK3B); assay: compounds binding glycogen synthase kinase-3 – biochemical, small-molecule microarray, 635 nm fluorescence, GSK3A, primary screen (AID 1103); settings: fluorescence 635 nm, higher = more signal; also: the record names both GSK3A and GSK3B
# [7] = molecular target: Epidermal growth factor receptor (Homo sapiens) (UniProt P00533); assay: compounds binding epidermal growth factor receptor – biochemical, small-molecule microarray, 635 nm fluorescence, primary screen (AID 1104); settings: EGFR binding, higher = more signal;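 also: score merges 667 nm emission intensity with spot signal to noise over triplicate slides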
# Sequence of Epidermal growth factor receptor (Homo sapiens) (P00533 whole entry, looked up): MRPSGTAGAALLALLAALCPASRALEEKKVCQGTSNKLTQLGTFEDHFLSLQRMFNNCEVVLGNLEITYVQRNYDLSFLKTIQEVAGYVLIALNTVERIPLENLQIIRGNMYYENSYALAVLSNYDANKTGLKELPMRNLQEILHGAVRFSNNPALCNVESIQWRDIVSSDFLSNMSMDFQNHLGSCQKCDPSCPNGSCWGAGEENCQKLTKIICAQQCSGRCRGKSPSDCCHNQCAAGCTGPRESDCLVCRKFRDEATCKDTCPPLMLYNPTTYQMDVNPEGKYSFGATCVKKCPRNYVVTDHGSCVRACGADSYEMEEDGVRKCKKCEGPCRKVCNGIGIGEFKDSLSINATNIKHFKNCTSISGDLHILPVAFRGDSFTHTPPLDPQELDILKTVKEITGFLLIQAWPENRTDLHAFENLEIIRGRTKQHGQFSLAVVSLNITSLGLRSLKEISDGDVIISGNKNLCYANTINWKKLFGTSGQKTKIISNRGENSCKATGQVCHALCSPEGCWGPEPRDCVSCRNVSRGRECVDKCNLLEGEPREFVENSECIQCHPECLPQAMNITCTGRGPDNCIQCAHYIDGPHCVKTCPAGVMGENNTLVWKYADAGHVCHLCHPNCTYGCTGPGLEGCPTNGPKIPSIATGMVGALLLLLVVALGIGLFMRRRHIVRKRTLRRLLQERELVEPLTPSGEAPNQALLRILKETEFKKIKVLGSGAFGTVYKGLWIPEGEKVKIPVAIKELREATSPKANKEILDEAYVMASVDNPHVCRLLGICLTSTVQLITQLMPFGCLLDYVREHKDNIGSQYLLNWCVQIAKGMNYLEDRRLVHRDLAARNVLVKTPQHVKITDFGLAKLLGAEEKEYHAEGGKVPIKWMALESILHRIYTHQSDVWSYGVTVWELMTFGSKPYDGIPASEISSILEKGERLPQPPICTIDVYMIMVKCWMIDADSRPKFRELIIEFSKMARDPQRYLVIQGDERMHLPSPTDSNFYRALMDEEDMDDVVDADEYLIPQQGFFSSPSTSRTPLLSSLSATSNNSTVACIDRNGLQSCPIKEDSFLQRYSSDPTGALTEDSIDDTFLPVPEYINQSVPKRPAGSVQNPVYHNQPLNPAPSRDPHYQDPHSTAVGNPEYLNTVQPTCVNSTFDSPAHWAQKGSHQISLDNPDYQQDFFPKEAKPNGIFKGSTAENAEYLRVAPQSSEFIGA
# [8] = molecular target: Follistatin-related protein 3 (Homo sapiens) (UniProt O95633); assay: compounds binding follistatin-related protein 3 – biochemical, small-molecule microarray, 635 nm fluorescence, primary screen (AID 1105); settings: FSTL3 binding, higher = more signal;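 also: score merges emission near 667 nm and signal to noise per printed spot across three slides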
# Sequence of Follistatin-related protein 3 (Homo sapiens) (O95633 whole entry, looked up): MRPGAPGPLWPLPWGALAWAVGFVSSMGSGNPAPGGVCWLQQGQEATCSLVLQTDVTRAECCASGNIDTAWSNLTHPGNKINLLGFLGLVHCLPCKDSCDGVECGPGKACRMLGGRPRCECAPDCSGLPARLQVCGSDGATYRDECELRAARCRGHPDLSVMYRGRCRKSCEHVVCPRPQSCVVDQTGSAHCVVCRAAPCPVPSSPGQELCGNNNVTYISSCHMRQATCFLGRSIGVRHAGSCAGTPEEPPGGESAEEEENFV
# [9] = molecular target: Dickkopf-related protein 1 (Homo sapiens) (UniProt O94907); assay: small molecules binding DKK1 protein – biochemical, small-molecule microarray, 635 nm fluorescence scan, primary screen (AID 1106); settings: higher = more signal;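 also: score merges emission near 667 nm with signal to noise over three replicate slides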
# Sequence of Dickkopf-related protein 1 (Homo sapiens) (O94907 whole entry, looked up): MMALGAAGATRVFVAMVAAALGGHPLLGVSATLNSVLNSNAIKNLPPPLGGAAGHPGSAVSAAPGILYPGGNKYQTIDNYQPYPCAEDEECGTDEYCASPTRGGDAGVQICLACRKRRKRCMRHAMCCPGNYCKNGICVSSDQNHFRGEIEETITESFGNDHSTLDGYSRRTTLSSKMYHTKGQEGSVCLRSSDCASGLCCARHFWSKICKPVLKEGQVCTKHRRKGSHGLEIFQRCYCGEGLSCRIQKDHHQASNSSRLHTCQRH
# [10] = system: Inhibin beta A chain (activin A); assay: small molecules binding activin A – biochemical, small-molecule microarray, 635 nm fluorescence scan, primary screen (AID 1107); settings: INHBA, higher = more signal;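 also: mouse activin A protein probed at 4.33 µg/mL on printed slides; score merges bound-protein fluorescence near 667 nm with spot signal-to-noise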
# [11] = system: Human papillomavirus type 1a protein E7 (residues 44-93); assay: small molecules binding HPV E7 44-93 – biochemical, small-molecule microarray, residues 44-93, 635 nm fluorescence, primary screen (AID 1108); settings: fluorescence 635 nm, higher = more signal;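 also: E7 fragment applied at 1 µg/mL in TBST for 1 h at 4 C; score combines spot fluorescence with its signal to noise ratio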
# [12] = hepatitis C replication reporter changes, two-sided – Huh7 cells, luciferase reporter, HCV replication inhibitor project, primary screen (AID 1109); settings: Huh7 HCV replicon luciferase reporter, 48 h; higher = more signal;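 also: huh7 hepatoma cells harbouring a luciferase neomycin HCV replicon reporter; luciferase luminescence as measure of HCV replicon replication; test concentration not given here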
# [13] = molecular target: Left-right determination factor 2 (Homo sapiens) (UniProt O00292); assay: small molecules binding LEFTY2 protein – biochemical, small-molecule microarray, 635 nm fluorescence scan, primary screen (AID 1110); settings: higher = more signal
# Sequence of Left-right determination factor 2 (Homo sapiens) (O00292 whole entry, looked up): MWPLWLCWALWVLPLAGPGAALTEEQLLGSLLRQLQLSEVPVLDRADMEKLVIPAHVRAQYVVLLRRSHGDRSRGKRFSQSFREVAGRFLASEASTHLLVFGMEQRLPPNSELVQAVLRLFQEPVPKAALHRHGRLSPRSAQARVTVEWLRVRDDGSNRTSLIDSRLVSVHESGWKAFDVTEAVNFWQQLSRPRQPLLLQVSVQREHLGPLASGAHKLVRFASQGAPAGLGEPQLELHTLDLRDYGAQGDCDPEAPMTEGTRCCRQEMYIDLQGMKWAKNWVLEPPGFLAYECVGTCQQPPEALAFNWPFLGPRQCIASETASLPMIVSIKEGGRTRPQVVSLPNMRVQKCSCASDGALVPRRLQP
# [14] = molecular target: Calmodulin-1 (Homo sapiens) (UniProt P0DP23); assay: small molecules binding calmodulin-1 with EGTA – biochemical, small-molecule microarray, Cy5-labelled CALM1, profiling panel (AID 1111); settings: Cy5-CALM1 binding fluorescence, higher = more signal;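 also: labelled calmodulin applied in Tris saline Tween buffer holding calcium plus EGTA and DTT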
# [15] = molecular target: Calmodulin-1 (Homo sapiens) (UniProt P0DP23); assay: small molecules binding Ca-loaded calmodulin-1 – biochemical, small-molecule microarray, Cy5-labelled CALM1, plus calcium, artefact control for SMM control-protein annotation, profiling panel (AID 1112); settings: Cy5-CALM1 binding fluorescence, higher = more signal;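 also: score merges spot fluorescence with signal to noise from triplicate slides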
# [16] = probe aWnt5a binding to arrayed compounds – biochemical, biotinylated probe, 635/667 nm fluorescence, primary screen (AID 1113); settings: small-molecule microarray, higher = more signal;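 also: score merges 667 nm fluorescence intensity with signal-to-noise per printed feature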
# [17] = probe aShh binding to arrayed compounds – biochemical, biotinylated probe, 635/667 nm fluorescence, primary screen (AID 1114); settings: small-molecule microarray, higher = more signal;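 also: probe is biotin-labelled aShh protein from a stem cell growth factor screen; measures binding of labelled protein to compounds printed on the slide; score merges feature fluorescence at 667 nm with signal-to-noise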
# [18] = probe aNog binding to arrayed compounds – biochemical, biotinylated probe, 635/667 nm fluorescence, primary screen (AID 1115); settings: small-molecule microarray, higher = more signal;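 also: probe is biotinylated aNog protein used at 0.15 µg/mL for 1 h at 4 C; z-score combines 667 nm fluorescence of each spot with its signal to noise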
# [19] = molecular target: Torsin-1A-interacting protein 1 (Homo sapiens) (UniProt Q5JTV8); assay: compound microarray binding of lysate hLAP1 – cell lysate, small-molecule microarray, COS7 lysate, 635/667 nm fluorescence, primary screen (AID 1116); settings: 635 nm fluorescence, higher = more signal
# Sequence of Torsin-1A-interacting protein 1 (Homo sapiens) (Q5JTV8 whole entry, looked up): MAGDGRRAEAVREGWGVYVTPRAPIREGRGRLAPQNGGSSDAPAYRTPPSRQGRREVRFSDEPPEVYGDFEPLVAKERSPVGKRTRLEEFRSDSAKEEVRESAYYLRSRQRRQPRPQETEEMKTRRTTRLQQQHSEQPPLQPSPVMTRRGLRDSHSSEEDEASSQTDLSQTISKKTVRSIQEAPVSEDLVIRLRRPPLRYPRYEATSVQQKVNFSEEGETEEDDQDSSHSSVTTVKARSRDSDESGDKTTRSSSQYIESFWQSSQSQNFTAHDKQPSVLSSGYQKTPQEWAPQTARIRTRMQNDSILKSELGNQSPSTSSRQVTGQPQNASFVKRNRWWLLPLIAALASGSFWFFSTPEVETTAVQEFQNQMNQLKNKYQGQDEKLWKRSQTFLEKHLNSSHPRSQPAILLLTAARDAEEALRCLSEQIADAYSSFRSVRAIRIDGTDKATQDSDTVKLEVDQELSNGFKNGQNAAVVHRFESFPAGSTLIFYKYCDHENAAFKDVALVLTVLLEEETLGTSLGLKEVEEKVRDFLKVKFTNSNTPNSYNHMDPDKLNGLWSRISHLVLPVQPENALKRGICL
# [20] = molecular target: Alpha-bungarotoxin (Bungarus multicinctus) (UniProt P60615); assay: compounds binding labelled alpha-BTX control protein – biochemical, small-molecule microarray, Alexa647 label, 635/667 nm fluorescence, artefact control for SMM control protein annotation, profiling panel (AID 1117); settings: alpha-BTX-A647 binding fluorescence, higher = more signal
# Sequence of Alpha-bungarotoxin (Bungarus multicinctus) (P60615 whole entry, looked up): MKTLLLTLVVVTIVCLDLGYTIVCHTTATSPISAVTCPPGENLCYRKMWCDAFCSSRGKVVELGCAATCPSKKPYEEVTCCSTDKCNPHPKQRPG
compound,measurement,setting,value
COC(=O)C1=CC(c2ccc(CO)cc2)=CC(c2cccs2)N(Cc2cccc(OC(F)(F)F)c2)C=C1C(=O)OC (stereo not given),composite z-score,[1],1.49
same,composite z-score,[2],-0.0873
same,composite z-score,[3],0.428
same,z-score,[4],0.939 (inactive)
same,composite z-score,[5],0.945
same,composite z-score,[6],1.26
same,composite z-score,[7],-0.41
same,composite z-score,[8],0.568
same,composite z-score,[9],-0.0789
same,composite z-score,[10],1.09
same,composite z-score,[11],0.532
same,z-score,[12],-1.84
same,composite z-score,[13],-0.0215
same,composite z-score,[14],2.19
same,composite z-score,[15],0.815
same,composite z-score,[16],-0.0236
same,composite z-score,[17],0.685
same,composite z-score,[18],1.39
same,composite z-score,[19],1.81
same,composite z-score,[20],3.16
O=C(CS)NCCCCCNC(=O)[C@H]1C[C@H]2C(=O)N[C@@H](Cc3ccccc3)C(=O)N2[C@H]1c1ccc(O)cc1,composite z-score,[1],1.26
same,composite z-score,[2],0.27
same,composite z-score,[3],0.299
same,z-score,[4],-0.876 (inactive)
same,composite z-score,[5],0.702
same,composite z-score,[6],1.29
same,composite z-score,[7],0.957
same,composite z-score,[8],0.566
same,composite z-score,[9],1.25
same,composite z-score,[10],0.456
same,composite z-score,[11],0.151
same,z-score,[12],-0.488
same,composite z-score,[13],0.406
same,composite z-score,[14],0.741
same,composite z-score,[15],0.748
same,composite z-score,[16],-0.0977
same,composite z-score,[17],0.184
same,composite z-score,[18],0.185
same,composite z-score,[19],0.792
same,composite z-score,[20],3
CO[C@H]1O[C@H](CO)[C@@H](OC(=O)Nc2ccc3c(c2)OCO3)[C@H](OC(=O)Nc2ccccc2)[C@@H]1OC(=O)Nc1ccccc1,composite z-score,[1],0.966
same,composite z-score,[2],0.0085
same,composite z-score,[3],0.0249
same,z-score,[4],-0.788 (inactive)
same,composite z-score,[5],1.46
same,composite z-score,[6],1.16
same,composite z-score,[7],-0.228
same,composite z-score,[8],0.479
same,composite z-score,[9],-0.0463
same,composite z-score,[10],-0.0204
same,composite z-score,[11],1.45
same,z-score,[12],-1.69
same,composite z-score,[13],-0.0553
same,composite z-score,[14],1.01
same,composite z-score,[15],-0.677
same,composite z-score,[16],0.129
same,composite z-score,[17],0.0796
same,composite z-score,[18],0.953
same,composite z-score,[19],0.949
same,composite z-score,[20],0.902
CCCCCCc1nc(-c2cc(C)c(OC)c(C)c2)cc2c1[Si](C(C)C)(C(C)C)O[C@H]2c1ccccc1,composite z-score,[1],-0.717
same,composite z-score,[2],-0.268
same,composite z-score,[3],0.122
same,z-score,[4],0.399 (inactive)
same,composite z-score,[5],-0.915
same,composite z-score,[6],-0.849
same,composite z-score,[7],-0.394
same,composite z-score,[8],-0.677
same,composite z-score,[9],-0.302
same,composite z-score,[10],0.621
same,composite z-score,[11],-0.57
same,z-score,[12],0.115
same,composite z-score,[13],-0.607
same,composite z-score,[14],-0.482
same,composite z-score,[15],0.244
same,composite z-score,[16],-0.197
same,composite z-score,[17],0.0278
same,composite z-score,[18],-0.0755
same,composite z-score,[19],-0.872
same,composite z-score,[20],0.117
CC/C=C/C(=O)N(C[C@@H]1CCCO1)[C@@H]1CC(C(=O)NCCO)=C[C@H](Oc2c(I)cc(CO)cc2OC)[C@H]1O,composite z-score,[1],-0.251
same,composite z-score,[2],-0.154
same,composite z-score,[3],-0.162
same,z-score,[4],-1.44 (inactive)
same,composite z-score,[5],0.541
same,composite z-score,[6],-0.208
same,composite z-score,[7],0.0798
same,composite z-score,[8],-0.434
same,composite z-score,[9],0.554
same,composite z-score,[10],0.0756
same,composite z-score,[11],-0.2
same,z-score,[12],-0.277
same,composite z-score,[13],0.208
same,composite z-score,[14],-0.33
same,composite z-score,[15],0.0262
same,composite z-score,[16],0.497
same,composite z-score,[17],0.138
same,composite z-score,[18],0.124
same,composite z-score,[19],0.371
same,composite z-score,[20],0.515
CCOC(=O)C[C@H]1[C@H](OC(=O)c2ccccc2-c2ccccc2)[C@@H](NC(=O)c2ccc(-c3ccccc3)cc2)c2cc(OCCCO)ccc2N1C(=O)Cc1ccc(OC)cc1,composite z-score,[1],-0.0957
same,composite z-score,[2],-0.394
same,composite z-score,[3],-0.44
same,z-score,[4],-0.288 (inactive)
same,composite z-score,[5],0.295
same,composite z-score,[6],-0.189
same,composite z-score,[7],0.147
same,composite z-score,[8],0.38
same,composite z-score,[9],0.428
same,composite z-score,[10],0.701
same,composite z-score,[11],0.295
same,z-score,[12],-2.04
same,composite z-score,[13],0.462
same,composite z-score,[14],-0.203
same,composite z-score,[15],-0.499
same,composite z-score,[16],-0.111
same,composite z-score,[17],-0.0626
same,composite z-score,[18],-0.31
same,composite z-score,[19],-0.0098
same,composite z-score,[20],0.322
CCOC(=O)C[C@H]1[C@H](OC(=O)c2ccccc2-c2ccccc2)[C@@H](NC(=O)C2CCCCC2)c2cc(OCCCO)ccc2N1C(=O)c1ccccc1,composite z-score,[1],0.253
same,composite z-score,[2],-0.116
same,composite z-score,[3],-0.489
same,z-score,[4],-1.02 (inactive)
same,composite z-score,[5],1.43
same,composite z-score,[6],0.524
same,composite z-score,[7],0.797
same,composite z-score,[8],0.437
same,composite z-score,[9],0.436
same,composite z-score,[10],0.16
same,composite z-score,[11],0.0771
same,z-score,[12],-1.4
same,composite z-score,[13],1.13
same,composite z-score,[14],-0.0784
same,composite z-score,[15],-0.083
same,composite z-score,[16],-0.213
same,composite z-score,[17],-0.283
same,composite z-score,[18],-0.0502
same,composite z-score,[19],0.584
same,composite z-score,[20],0.148
COc1ccc([Si](C)(C)[C@H]2[C@H](CC(=O)N3Cc4ccccc4C[C@H]3CO)O[C@@]3(C(=O)N(Cc4cccc(N5CCOC5=O)c4)c4ccccc43)[C@@H]2C)cc1,composite z-score,[1],1.1
same,composite z-score,[2],-0.158
same,composite z-score,[3],0.0765
same,z-score,[4],-1.07 (inactive)
same,composite z-score,[5],0.701
same,composite z-score,[6],0.461
same,composite z-score,[7],1.13
same,composite z-score,[8],1.24
same,composite z-score,[9],1
same,composite z-score,[10],0.923
same,composite z-score,[11],0.294
same,z-score,[12],-3.42
same,composite z-score,[13],0.91
same,composite z-score,[14],-0.792
same,composite z-score,[15],-1.13
same,composite z-score,[16],-0.0731
same,composite z-score,[17],-0.17
same,composite z-score,[18],0.232
same,composite z-score,[19],0.473
same,composite z-score,[20],0.894
COCCOC(=O)N1C(=O)[C@@]2(c3cc(C#CCNC(N)=O)ccc31)[C@H](c1ccc(OCCO)cc1)N1[C@H](c3ccccc3)[C@H](c3ccccc3)OC(=O)[C@H]1[C@@H]2C(=O)N1CCCCCCC1,composite z-score,[1],0.795
same,composite z-score,[2],1.48
same,composite z-score,[3],1.11
same,z-score,[4],-0.908 (inactive)
same,composite z-score,[5],0.198
same,composite z-score,[6],-0.246
same,composite z-score,[7],0.0212
same,composite z-score,[8],0.895
same,composite z-score,[9],0.199
same,composite z-score,[10],1.69
same,composite z-score,[11],0.853
same,z-score,[12],0.225
same,composite z-score,[13],-0.11
same,composite z-score,[14],0.914
same,composite z-score,[15],0.966
same,composite z-score,[16],-0.027
same,composite z-score,[17],0.485
same,composite z-score,[18],0.401
same,composite z-score,[19],0.242
same,composite z-score,[20],1.24
CCN1C(C)=C(C(=O)OC)[C@@H](c2ccccc2)N2C(=O)[C@](O)(C(=O)OC)[C@@H](c3ccccc3)C(C(=O)c3ccccc3)=C12,composite z-score,[1],0.689
same,composite z-score,[2],0.0153
same,composite z-score,[3],-0.396
same,z-score,[4],-2.45 (inactive)
same,composite z-score,[5],0.436
same,composite z-score,[6],0.779
same,composite z-score,[7],0.385
same,composite z-score,[8],0.363
same,composite z-score,[9],0.812
same,composite z-score,[10],-0.411
same,composite z-score,[11],0.474
same,z-score,[12],-1.15
same,composite z-score,[13],0.499
same,composite z-score,[14],0.0865
same,composite z-score,[15],0.0844
same,composite z-score,[16],-0.0685
same,composite z-score,[17],0.166
same,composite z-score,[18],0.158
same,composite z-score,[19],0.653
same,composite z-score,[20],0.232
